# Reference: PubChem BioAssay
# Active and inactive are the calls of the source.
# Legend:
# [1] = tested on: PRMT1 (protein arginine N-methyltransferase 1); assay: small molecules binding arginine methyltransferase PRMT1 – biochemical, small-molecule microarray, 635 nm fluorescence, primary screen (AID 1088); details: higher = more signal;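 also: binding of Prmt1 protein to compounds spotted on small-molecule microarray slides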
# [2] = growth effects on S. cerevisiae YJM789 – YJM789 clinical isolate, OD600, 24 h, basal, primary screen (AID 1089); details: higher = more signal, called active from +8 up or from −8 down;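 also: growth of clinical yeast isolate S. cerevisiae YJM 789 seeded 1000 cells per well; test concentration not given here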
# [3] = S. pombe growth modifiers, basal conditions – strain 972, OD600, 24 h, no modulator, primary screen (AID 1090);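 also: basal condition with compound alone and no growth modifier present; test concentration not given here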; details: S. pombe 972 growth, higher = more signal, called active from +8 up or from −8 down
# [4] = budding yeast growth modifiers under rapamycin – strain BY4716, OD600, 96 h, primary screen (AID 1091); also: test concentration not given here; details: S. cerevisiae BY4716 + rapamycin, higher = more signal, called active from +8 up or from −8 down
# [5] = molecular target: Torsin-1A-interacting protein 2 (Homo sapiens) (UniProt Q8NFQ8); assay: small molecules binding lysate-expressed LULL1 – cell lysate, human LULL1 lysate, 635/667 nm fluorescence, primary screen (AID 1092); details: small-molecule microarray, hLULL1 lysate binding, 635 nm fluorescence; higher = more signal;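 also: probe is lysate of COS7 cells overexpressing human LULL1; score merges per-feature 667 nm fluorescence with signal-to-noise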
# [6] = optical density change of DRC41 E. coli – strain DRC41, OD650, 24 h, E. coli filamentation project, primary screen (AID 1093);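 also: MC1000 strain lacking acrAB efflux and sulA so SOS filamentation is blocked; test concentration not given here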; details: E. coli DRC41 growth, higher = more signal, called active from +8 up or from −8 down
# [7] = probe aLefty2 binding to arrayed compounds – biochemical, biotinylated probe, 635/667 nm fluorescence, primary screen (AID 1094); details: small-molecule microarray, higher = more signal;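 also: score merges spot fluorescence near 667 nm with spot signal-to-noise ratio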
# [8] = tested on: Noggin (protein binding on small-molecule microarray); assay: small molecules binding Noggin protein – biochemical, 635/667 nm fluorescence, primary screen (AID 1095); details: 635 nm fluorescence, higher = more signal;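 also: score merges 667 nm feature fluorescence with signal to noise over triplicate slides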
# [9] = molecular target: Neurogenic locus notch homolog protein 3 (Homo sapiens) (UniProt Q9UM47); assay: small molecules binding NOTCH3 protein – biochemical, 635/667 nm fluorescence, primary screen (AID 1096); details: small-molecule microarray, 635 nm fluorescence, higher = more signal
# [10] = probe aEGFR binding to arrayed compounds – biochemical, biotinylated probe, 635/667 nm fluorescence, primary screen (AID 1097); details: small-molecule microarray, higher = more signal;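 also: probe is a biotinylated anti-EGFR antibody binding compounds printed on slides; score combines fluorescence near 667 nm and signal to noise of each spot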
# [11] = tested on: Plasmodium falciparum Sir2 (PF13_0152, Sir2A); assay: Plasmodium falciparum Sir2A binding compounds – biochemical, small-molecule microarray, 635 nm fluorescence, primary screen (AID 1098); details: fluorescence 635 nm, higher = more signal;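 also: score merges spot fluorescence intensity with its signal-to-noise ratio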
# [12] = probe aDKK1 binding to arrayed compounds – biochemical, biotinylated probe, 635/667 nm fluorescence, primary screen (AID 1099); details: small-molecule microarray, higher = more signal;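 also: score merges 667nm spot fluorescence with signal to noise across triplicate slides; reference of the scale not given here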
# [13] = probe aCHRDL2 binding to arrayed compounds – biochemical, biotinylated probe, 635/667 nm fluorescence, primary screen (AID 1100); details: small-molecule microarray, higher = more signal
# [14] = change in splice reporter luminescence, either direction, cell-based, HEK293, spliceosome inhibition project, primary screen (AID 1101); details: HEK293 splicing luciferase reporter, 24 h, higher = more signal, called active from +8 up or from −8 down;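 also: HEK293 cells carrying a splicing-competent luciferase reporter gene; test concentration not given here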
# [15] = molecular target: Fibroblast growth factor 10 (Homo sapiens) (UniProt O15520); assay: compounds binding fibroblast growth factor 10 – biochemical, small-molecule microarray, 635 nm fluorescence, primary screen (AID 1102); details: FGF10 binding, fluorescence 635 nm, higher = more signal
# [16] = tested on: glycogen synthase kinase-3 (GSK3A per assay name; protocol says GSK3B); assay: compounds binding glycogen synthase kinase-3 – biochemical, small-molecule microarray, 635 nm fluorescence, GSK3A, primary screen (AID 1103); details: fluorescence 635 nm, higher = more signal; also: the record names both GSK3A and GSK3B
# [17] = molecular target: Epidermal growth factor receptor (Homo sapiens) (UniProt P00533); assay: compounds binding epidermal growth factor receptor – biochemical, small-molecule microarray, 635 nm fluorescence, primary screen (AID 1104); details: EGFR binding, higher = more signal;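 also: score merges 667 nm emission intensity with spot signal to noise over triplicate slides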
# [18] = molecular target: Follistatin-related protein 3 (Homo sapiens) (UniProt O95633); assay: compounds binding follistatin-related protein 3 – biochemical, small-molecule microarray, 635 nm fluorescence, primary screen (AID 1105); details: FSTL3 binding, higher = more signal;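 also: score merges emission near 667 nm and signal to noise per printed spot across three slides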
# [19] = molecular target: Dickkopf-related protein 1 (Homo sapiens) (UniProt O94907); assay: small molecules binding DKK1 protein – biochemical, small-molecule microarray, 635 nm fluorescence scan, primary screen (AID 1106); details: higher = more signal;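 also: score merges emission near 667 nm with signal to noise over three replicate slides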
# [20] = tested on: Inhibin beta A chain (activin A); assay: small molecules binding activin A – biochemical, small-molecule microarray, 635 nm fluorescence scan, primary screen (AID 1107); details: INHBA, higher = more signal;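 also: mouse activin A protein probed at 4.33 µg/mL on printed slides; score merges bound-protein fluorescence near 667 nm with spot signal-to-noise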
# Sequence of Follistatin-related protein 3 (Homo sapiens) (O95633 whole entry, looked up): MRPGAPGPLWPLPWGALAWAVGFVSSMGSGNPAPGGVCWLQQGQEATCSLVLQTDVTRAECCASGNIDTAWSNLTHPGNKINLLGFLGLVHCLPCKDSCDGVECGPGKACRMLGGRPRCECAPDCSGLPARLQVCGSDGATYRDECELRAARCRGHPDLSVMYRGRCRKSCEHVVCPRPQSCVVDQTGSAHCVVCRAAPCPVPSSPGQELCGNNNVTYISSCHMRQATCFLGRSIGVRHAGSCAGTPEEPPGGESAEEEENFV
# Sequence of Epidermal growth factor receptor (Homo sapiens) (P00533 whole entry, looked up): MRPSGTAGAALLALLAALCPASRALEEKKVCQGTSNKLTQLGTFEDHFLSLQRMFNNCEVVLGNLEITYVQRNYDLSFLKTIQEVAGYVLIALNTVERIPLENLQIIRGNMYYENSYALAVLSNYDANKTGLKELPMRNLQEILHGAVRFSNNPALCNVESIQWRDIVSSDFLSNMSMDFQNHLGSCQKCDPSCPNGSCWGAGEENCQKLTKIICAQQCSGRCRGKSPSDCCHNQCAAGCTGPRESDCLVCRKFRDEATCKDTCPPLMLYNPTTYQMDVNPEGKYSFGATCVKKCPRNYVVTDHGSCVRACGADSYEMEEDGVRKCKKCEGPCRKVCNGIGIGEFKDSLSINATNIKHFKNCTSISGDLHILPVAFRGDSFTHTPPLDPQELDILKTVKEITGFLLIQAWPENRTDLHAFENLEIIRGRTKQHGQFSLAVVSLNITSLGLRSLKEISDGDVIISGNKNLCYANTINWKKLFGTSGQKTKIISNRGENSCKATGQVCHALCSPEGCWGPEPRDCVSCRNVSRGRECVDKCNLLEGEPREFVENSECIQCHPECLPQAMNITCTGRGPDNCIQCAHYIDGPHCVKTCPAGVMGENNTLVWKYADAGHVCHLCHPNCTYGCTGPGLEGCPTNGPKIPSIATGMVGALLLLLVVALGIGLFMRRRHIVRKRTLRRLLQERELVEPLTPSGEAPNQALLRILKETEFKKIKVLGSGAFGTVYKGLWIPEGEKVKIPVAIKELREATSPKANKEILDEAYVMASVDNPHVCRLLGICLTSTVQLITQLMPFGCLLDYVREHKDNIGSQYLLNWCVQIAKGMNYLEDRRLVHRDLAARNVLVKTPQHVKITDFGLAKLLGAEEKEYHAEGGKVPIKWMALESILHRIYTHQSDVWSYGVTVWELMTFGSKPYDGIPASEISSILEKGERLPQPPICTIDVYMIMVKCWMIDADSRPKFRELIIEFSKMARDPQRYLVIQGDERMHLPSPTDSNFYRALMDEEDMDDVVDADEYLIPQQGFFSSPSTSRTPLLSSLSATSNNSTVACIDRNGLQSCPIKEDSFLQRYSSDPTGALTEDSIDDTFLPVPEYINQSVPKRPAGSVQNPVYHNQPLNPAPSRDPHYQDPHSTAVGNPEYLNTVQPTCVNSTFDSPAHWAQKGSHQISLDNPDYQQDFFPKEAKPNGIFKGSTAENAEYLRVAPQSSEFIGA
# Sequence of Neurogenic locus notch homolog protein 3 (Homo sapiens) (Q9UM47 whole entry, looked up): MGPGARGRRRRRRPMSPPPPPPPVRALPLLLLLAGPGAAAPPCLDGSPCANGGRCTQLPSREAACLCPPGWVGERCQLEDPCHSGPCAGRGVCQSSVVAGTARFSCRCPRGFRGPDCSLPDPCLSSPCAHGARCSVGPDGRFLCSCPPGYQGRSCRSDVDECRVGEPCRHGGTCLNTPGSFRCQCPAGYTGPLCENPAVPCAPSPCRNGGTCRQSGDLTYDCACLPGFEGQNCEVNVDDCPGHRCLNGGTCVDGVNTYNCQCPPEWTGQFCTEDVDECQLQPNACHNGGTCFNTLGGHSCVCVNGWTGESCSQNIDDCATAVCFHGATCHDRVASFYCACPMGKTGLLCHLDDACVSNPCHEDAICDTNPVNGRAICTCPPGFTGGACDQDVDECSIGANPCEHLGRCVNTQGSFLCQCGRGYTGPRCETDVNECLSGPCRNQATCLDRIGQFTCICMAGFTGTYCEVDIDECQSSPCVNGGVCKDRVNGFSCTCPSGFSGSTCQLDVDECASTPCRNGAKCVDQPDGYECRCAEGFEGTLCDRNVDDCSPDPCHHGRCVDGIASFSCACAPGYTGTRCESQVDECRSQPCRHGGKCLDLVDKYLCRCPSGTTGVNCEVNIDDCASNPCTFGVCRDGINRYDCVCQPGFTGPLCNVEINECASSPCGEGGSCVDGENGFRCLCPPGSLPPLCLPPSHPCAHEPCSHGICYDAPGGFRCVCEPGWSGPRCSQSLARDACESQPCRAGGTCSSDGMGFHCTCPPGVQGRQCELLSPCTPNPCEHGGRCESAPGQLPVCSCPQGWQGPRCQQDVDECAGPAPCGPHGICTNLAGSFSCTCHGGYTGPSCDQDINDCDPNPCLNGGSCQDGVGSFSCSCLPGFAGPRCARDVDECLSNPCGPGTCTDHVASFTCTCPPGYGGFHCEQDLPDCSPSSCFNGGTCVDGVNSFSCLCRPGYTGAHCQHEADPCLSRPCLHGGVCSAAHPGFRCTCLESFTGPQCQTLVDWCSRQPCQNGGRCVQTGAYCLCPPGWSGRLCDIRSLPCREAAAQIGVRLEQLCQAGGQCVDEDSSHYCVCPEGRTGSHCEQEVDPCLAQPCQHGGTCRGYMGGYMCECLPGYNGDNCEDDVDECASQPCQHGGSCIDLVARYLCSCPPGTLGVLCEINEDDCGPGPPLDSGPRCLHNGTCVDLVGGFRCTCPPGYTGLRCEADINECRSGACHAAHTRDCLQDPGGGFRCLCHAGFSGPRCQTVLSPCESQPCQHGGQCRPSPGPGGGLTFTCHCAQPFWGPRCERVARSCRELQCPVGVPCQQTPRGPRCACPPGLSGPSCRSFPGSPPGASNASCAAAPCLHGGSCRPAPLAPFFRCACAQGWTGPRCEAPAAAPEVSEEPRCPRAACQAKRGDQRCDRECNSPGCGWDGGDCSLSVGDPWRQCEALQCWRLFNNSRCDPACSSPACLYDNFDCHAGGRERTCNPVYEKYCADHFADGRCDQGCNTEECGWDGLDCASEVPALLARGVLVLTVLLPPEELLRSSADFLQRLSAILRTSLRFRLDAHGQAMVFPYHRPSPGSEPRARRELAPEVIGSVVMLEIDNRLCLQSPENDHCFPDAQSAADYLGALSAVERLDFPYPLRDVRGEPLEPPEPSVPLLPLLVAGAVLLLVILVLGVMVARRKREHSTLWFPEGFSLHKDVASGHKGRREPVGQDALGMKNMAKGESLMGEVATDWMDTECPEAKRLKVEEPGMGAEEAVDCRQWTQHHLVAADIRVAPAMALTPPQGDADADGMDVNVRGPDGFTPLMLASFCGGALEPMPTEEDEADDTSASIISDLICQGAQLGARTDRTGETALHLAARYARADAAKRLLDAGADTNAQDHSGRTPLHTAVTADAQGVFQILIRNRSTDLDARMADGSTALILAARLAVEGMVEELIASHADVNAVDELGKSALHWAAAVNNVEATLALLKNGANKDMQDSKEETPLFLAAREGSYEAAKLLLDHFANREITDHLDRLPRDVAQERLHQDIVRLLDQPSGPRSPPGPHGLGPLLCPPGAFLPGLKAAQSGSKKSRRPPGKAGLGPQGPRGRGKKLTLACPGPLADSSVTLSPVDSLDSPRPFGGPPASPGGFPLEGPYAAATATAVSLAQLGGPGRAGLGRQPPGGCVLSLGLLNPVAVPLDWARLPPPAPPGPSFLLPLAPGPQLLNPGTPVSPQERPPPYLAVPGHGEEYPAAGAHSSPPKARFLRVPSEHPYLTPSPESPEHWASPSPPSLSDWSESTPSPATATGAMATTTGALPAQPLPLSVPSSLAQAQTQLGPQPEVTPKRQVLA
# Sequence of Torsin-1A-interacting protein 2 (Homo sapiens) (Q8NFQ8 whole entry, looked up): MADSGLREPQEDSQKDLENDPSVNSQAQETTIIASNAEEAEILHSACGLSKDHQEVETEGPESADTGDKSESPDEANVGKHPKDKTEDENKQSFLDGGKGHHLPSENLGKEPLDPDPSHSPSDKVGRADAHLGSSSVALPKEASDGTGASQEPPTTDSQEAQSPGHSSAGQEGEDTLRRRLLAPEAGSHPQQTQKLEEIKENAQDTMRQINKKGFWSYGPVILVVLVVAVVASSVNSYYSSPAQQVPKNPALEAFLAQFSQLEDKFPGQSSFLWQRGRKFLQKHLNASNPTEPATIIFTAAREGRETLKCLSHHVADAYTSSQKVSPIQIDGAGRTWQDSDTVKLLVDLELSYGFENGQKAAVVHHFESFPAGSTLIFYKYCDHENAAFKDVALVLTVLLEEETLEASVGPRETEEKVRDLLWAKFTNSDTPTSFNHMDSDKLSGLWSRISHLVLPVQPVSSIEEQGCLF
# Sequence of Dickkopf-related protein 1 (Homo sapiens) (O94907 whole entry, looked up): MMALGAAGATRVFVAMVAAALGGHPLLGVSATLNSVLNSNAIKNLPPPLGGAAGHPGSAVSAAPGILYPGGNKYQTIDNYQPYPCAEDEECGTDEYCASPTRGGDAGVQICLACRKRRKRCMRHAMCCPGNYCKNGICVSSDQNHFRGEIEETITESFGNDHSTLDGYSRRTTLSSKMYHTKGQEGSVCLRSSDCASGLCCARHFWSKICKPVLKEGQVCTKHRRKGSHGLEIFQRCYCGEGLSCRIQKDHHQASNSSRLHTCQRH
# Sequence of Fibroblast growth factor 10 (Homo sapiens) (O15520 whole entry, looked up): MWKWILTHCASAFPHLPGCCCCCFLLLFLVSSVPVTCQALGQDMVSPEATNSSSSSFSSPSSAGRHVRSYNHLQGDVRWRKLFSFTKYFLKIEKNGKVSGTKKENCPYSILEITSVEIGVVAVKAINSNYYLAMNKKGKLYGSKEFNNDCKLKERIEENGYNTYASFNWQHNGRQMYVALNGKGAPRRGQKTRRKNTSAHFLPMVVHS
SMILES,composite z-score [1],z-score [2],z-score [3],z-score [4],composite z-score [5],z-score [6],composite z-score [7],composite z-score [8],composite z-score [9],composite z-score [10],composite z-score [11],composite z-score [12],composite z-score [13],z-score [14],composite z-score [15],composite z-score [16],composite z-score [17],composite z-score [18],composite z-score [19],composite z-score [20]
C=CCOC(=O)[C@H]1[C@@H]2C(=O)O[C@@H](c3ccccc3)[C@@H](c3ccccc3)N2[C@@H](c2ccc(OCCOC(=O)[C@@H]3C[C@@H]4C(=O)N[C@@H](CC(C)C)C(=O)N4[C@@H]3c3ccc(O)cc3)cc2)[C@]12C(=O)Nc1ccc(I)cc12,1.58,-3.69 (inactive),0.698 (inactive),3.36 (inactive),2.44,0.452 (inactive),-0.103,1.23,0.752,0.006,1.09,0.0615,-0.0756,-1.41 (inactive),0.649,1.13,0.993,0.644,0.928,-0.0053
CCCCC(=C=CC[C@@H](O)c1ccc(OCCO)cc1)C[C@@H](O)c1ccccn1,1.02,-0.374 (inactive),-1.07 (inactive),-0.689 (inactive),1.18,0.774 (inactive),-0.0825,0.888,0.409,-0.0787,0.381,-0.0087,-0.162,0.0171 (inactive),0.279,0.382,-0.123,0.588,0.414,0.981
COC(=O)[C@@]1(Cc2ccc(OC)cc2)[C@H]2c3cc(C(=O)N(C)C)n(Cc4ccsc4Br)c3C[C@H]2CN1C(=O)c1ccccc1,-0.323,1.36 (inactive),1.51 (inactive),1.53 (inactive),3.41,0.126 (inactive),0.599,-0.56,0.251,0.301,0.895,1.08,0.826,-1.84 (inactive),-0.0197,-0.288,0.374,-0.288,-0.414,0.758
C=CCC(OC(C)=O)[C@@H]1[C@@H](N(Cc2ccc(-c3cccc(C(F)(F)F)c3)o2)C(=O)Cc2ccc(F)cc2)c2cc(OCCCO)ccc2N1C(=O)c1ccc2ccccc2c1 (stereo not given in full),-1.22,-0.428 (inactive),0.498 (inactive),-1.2 (inactive),-0.305,-0.381 (inactive),-0.0485,0.0055,-0.35,0.0804,0.819,-0.185,0.429,-0.182 (inactive),-0.701,-1.87,-0.659,0.199,-0.0392,1.08
C=CCN1C(=O)[C@]2(O[C@H](CCn3cc([C@H](O)c4ccccc4)nn3)[C@@H]([Si](C)(C)c3ccc(OC)cc3)[C@@H]2C)c2cc(N3C(=O)c4cccc5cccc3c45)ccc21,0.755,-0.055 (inactive),1.06 (inactive),1.21 (inactive),0.6,0.374 (inactive),-0.217,0.624,0.232,-0.28,0.783,-0.168,0.195,-1.18 (inactive),0.57,-0.549,-0.795,0.187,-0.857,-0.302
CC(=O)NCCCC[C@@H]1NC(=O)[C@H]2C[C@@H](C(=O)NCCCCCC[N+](C)(C)C)[C@@H](c3ccc(O)cc3)N2C1=O,1.55,-0.509 (inactive),0.555 (inactive),-0.489 (inactive),3.04,0.478 (inactive),-0.0206,1.46,0.702,-0.125,1.71,-0.186,-0.414,-0.652 (inactive),0.348,0.612,0.173,0.946,1.23,0.965
C=CCOC(=O)[C@H]1[C@@H]2C(=O)O[C@@H](c3ccccc3)[C@@H](c3ccccc3)N2[C@@H](c2ccc(OCCOC(=O)[C@H]3C[C@H]4C(=O)NCC(=O)N4[C@H]3c3ccc(O)cc3)cc2)[C@]12C(=O)Nc1ccc(I)cc12,1.3,0.203 (inactive),0.629 (inactive),4.17 (inactive),0.871,0.47 (inactive),-0.148,0.895,0.672,-0.0531,1.41,-0.144,-0.335,0.0882 (inactive),0.669,0.821,0.63,0.915,1.12,0.236
C=CC[C@]1(C(=O)NCCCOC)N=C(c2ccc(OCCCO)cc2)O[C@H]1c1ccccc1,0.36,-0.193 (inactive),-0.266 (inactive),-0.739 (inactive),3.29,0.753 (inactive),0.037,-0.0071,-0.0832,-0.146,1.08,0.107,1.05,-0.318 (inactive),-0.418,0.94,-1.69,-0.0778,-1.13,-0.112
CC(=O)NCCCC[C@@H]1NC(=O)[C@@H]2C[C@H](C(=O)NCCCCCC[N+](C)(C)C)[C@H](c3ccc(O)cc3)N2C1=O,0.914,0.124 (inactive),-0.16 (inactive),0.216 (inactive),1.43,-0.453 (inactive),0.104,0.761,0.157,-0.476,1.42,-0.134,-0.208,-0.0826 (inactive),0.518,0.224,0.0882,0.977,1.12,0.645
C=CCC(OC(C)=O)[C@@H]1[C@@H](N(Cc2ccc(-c3cccc(C(F)(F)F)c3)o2)C(=O)Cc2ccc(OC)cc2)c2cc(OCCCO)ccc2N1C(=O)c1ccc2ccccc2n1 (stereo not given in full),-0.538,0.195 (inactive),0.153 (inactive),-0.44 (inactive),0.806,-0.555 (inactive),-0.0998,-0.306,-0.412,-0.0828,0.51,-0.107,0.621,-0.492 (inactive),0.104,-1.24,-0.567,0.0391,0.062,1.58
